Screening results from PubChem BioAssay.
TROY NFkB inh = blocks TROY-dependent signaling in reporter cells. 360,000 compounds, 0.98% hits. AID 1347056. inhibition, % at 10 µM. Q293 LMP1-TROYcd NF-kB luciferase reporter, 4 h;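 active = compounds whose plate-normalised and pattern-corrected inhibition of the luciferase reporter signal at the single screening dose is 50% or more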
HSP90 refold inh = blocks HSP90-mediated luciferase refolding in reticulocyte lysate; Rabbit reticulocyte lysate, luciferase refolding luminescence, 3 h; AID 1789; 290,000 compounds, 0.91% hits; inhibition, % at 5.6 µM;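 active = inhibition above the screen-wide mean plus 3 SD, computed separately per campaign, cut at about 16% in these data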;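 note: 0% = DMSO wells and 100% = 60 µM geldanamycin wells; inhibitors lower the luminescence because luciferase stays unfolded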
TWEAK-Fn14 inh = inhibitors of TWEAK-Fn14 interaction signaling; TWEAK-stimulated Fn14 reporter cells, luciferase luminescence, 8 h; inhibition, % at 10 µM; 360,000 compounds, 2% hits; in the data active = inhibition above about 50%
LGR2 inh = inhibitors of bursicon-induced Drosophila LGR2 receptor cAMP signaling | HEK293 LGR2, CRE-luciferase, bursicon-stimulated, 4 h | inhibition, % at 9.99 µM | 380,000 compounds, 0.35% hits;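 active = drop in luminescence signal, shown as inhibition above about 50% in the replicate tests, limit read from the data, passing the limit was not always enough; inconclusive = probably only some replicates passing the limit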;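 note: agonist challenge used bursicon conditioned medium at about half maximal strength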
* hit, by the source's call; ? = inconclusive; nt = no result given. Only some compounds are listed: those with a hit (about 2.2% of all), similar ones and a draw of the others.

SMILES | TROY NFkB inh | HSP90 refold inh | TWEAK-Fn14 inh | LGR2 inh
Cc1ccc(NC(=O)CN(C)C(=O)Cn2ncc(Cl)c(Cl)c2=O)cc1 | 31.3 | 0.3 | 95.7* | 8.8
O=C(NCCC1=CCCCC1)c1ccc(F)cc1 | -22.5 | 38.3* | 53.8* | 7.6
CO[C@@H]1CN(C)C(=O)c2cc(NC(=O)C3CCOCC3)ccc2OC[C@@H](C)N(Cc2nccs2)C[C@H]1C | nt | nt | nt | -0.2
CC(=NNc1ccc2ccccc2n1)c1ccccn1 | nt | nt | nt | 103.6*
O=[N+]([O-])c1ccc(Nc2ccccc2)c2nonc12 | 11.0 | -0.5 | 30.4 | -3.2
N#Cc1c(N)nc(SCC(=O)C23CC4CC(CC(C4)C2)C3)c(C#N)c1-c1ccc(Cl)cc1 | -15.5 | 3.5 | -44.5 | 16.7
O=C(c1cnccn1)N1CC[C@H]2[C@H](CO)Nc3ccc(C#Cc4cccnc4)cc3[C@H]21 | nt | nt | nt | -2.2
C[C@H]1CN([C@@H](C)CO)C(=O)Cc2cc(NS(=O)(=O)c3ccccc3)ccc2O[C@H]1CN(C)C(=O)Nc1ccc(F)cc1 | nt | nt | nt | -7.1
O=C1C(Cl)=C(N2CCCCC2)C(=O)C(Cl)=C1c1cnc(N2CCCCC2)s1 | 34.5 | 0.1 | 50.7* | nt
C=CCNc1nc(Nc2ccc(-c3nc4ccccc4o3)cc2)nc(N2CCOCC2)n1 | 58.2* | 2.0 | 53.5* | -7.9
NC(=S)NN=C1c2cc(OCCN3CCOCC3)ccc2-c2ccc(OCCN3CCOCC3)cc21 | 75.1* | -1.8 | 6.5 | 104.2*
Cc1cc(C)c(NC(=O)CN(C)CC(=O)Nc2cccc(S(=O)(=O)N(C)c3ccccc3)c2)c(C)c1 | 36.9 | nt | 53.3* | 15.0
COc1ccccc1-c1ccc2c(c1)O[C@@H](CN(C)S(=O)(=O)c1ccc(F)cc1)[C@@H](C)CN([C@H](C)CO)S2(=O)=O | nt | nt | nt | 9.0
O=C(NCC(=O)N1CCCCCCC1)c1ccc(Cl)cc1 | -36.5 | nt | 12.4 | -37.6
COc1ccc(NC(=O)CN(c2ccccc2)S(=O)(=O)c2ccccc2)c(OC)c1 | -9.2 | 4.4 | 7.3 | -8.5
CCCCn1c(NC(=O)c2ccco2)c(S(=O)(=O)c2ccc(C)cc2)c2nc3ccccc3nc21 | 66.0* | 7.1 | 72.1* | 1.2
COc1cc2c(cc1NC(=O)C(Cl)Cl)-c1ccc(NC(=O)C(Cl)Cl)cc1C2 | -35.5 | nt | 81.1* | 0.3
O=C(NC1CCCCC1)[C@@H]1[C@@H](CO)[C@@H]2Cn3c(cccc3=O)[C@H]1N2CC1CCCC1 | nt | nt | nt | 0.1
Cc1ccc(C)c(NC(=O)CSc2nc(N)c(NC(=O)c3cccs3)c(=O)[nH]2)c1 | 6.3 | -5.8 | 10.6 | 7.0
Cc1cc(Cl)c(S(=O)(=O)Nc2ccon2)cc1OCC(=O)NC1CCCCC1 | 3.1 | 2.9 | 4.2 | nt
COc1ccc2c(c1OC)CN1CCc3cc4c(cc3[C@@H]1[C@@H]2O)OCO4 | -0.2 | -2.2 | -5.1 | nt
Cc1ccc(NC(=O)CSc2ncnc3ccccc23)cc1S(=O)(=O)N1CCCCC1 | 35.1 | 2.4 | 72.2* | 28.0
COc1ccccc1/C=C/C(=O)c1c2c(c(C)[nH]c1=O)CCCC2 | 35.4 | -1.6 | 85.5* | 55.6*
O=C(NCC1CC1)[C@H]1[C@H](CO)[C@H]2Cn3c(ccc(-c4cccnc4)c3=O)[C@@H]1N2C(=O)C1CCCCC1 | nt | nt | nt | 10.9
O=C(Nc1cccc(O)c1)C(=O)Nc1ccccn1 | 38.9 | 37.0* | 75.7* | 77.8*
SMILES | TROY NFkB inh | HSP90 refold inh | TWEAK-Fn14 inh | LGR2 inh
On1ccccc1=S | 68.6* | nt | 105.7* | 20.8
Cc1cc(NC(=O)c2ccccc2NS(=O)(=O)c2c(C)c(C)cc(C)c2C)no1 | 53.4* | 1.1 | 37.5 | nt
COc1ccc(-n2cccc2C=O)cc1OC | -16.2 | 2.7 | -0.9 | nt
Cc1ccc(-c2csc(NC(=O)CSc3nc4ccccc4[nH]3)n2)cc1 | 56.6* | 2.6 | 71.9* | -10.6
Cc1ccc2nc(C(F)(F)F)c(C#N)c(N)c2c1 | 53.2* | 2.7 | 64.4* | 65.4*
COc1cccc(S(=O)(=O)N[C@@H]2CC[C@H](CCNC(=O)Nc3cc(F)ccc3F)O[C@@H]2CO)c1 | nt | nt | nt | -10.0
CC(=O)OCC(=O)Nc1ccc(Cl)cc1Cl | nt | 3.0 | 54.2* | 10.6
Cc1noc(C)c1NC(=O)Nc1cccc2c1O[C@H](CN(C)C(=O)Nc1ccccc1)[C@H](C)CN([C@@H](C)CO)C2=O | nt | nt | nt | 9.2
C[C@@H]1CN([C@H](C)CO)C(=O)c2cc(-c3cccc(F)c3)cnc2O[C@@H]1CN(C)C(=O)C1CC1 | nt | nt | nt | -11.9
FC(F)(F)c1ccccc1-n1c(-c2cnccn2)n[nH]c1=S | 65.4* | 7.3 | 83.9* | nt
O=C(C[C@@H]1CC[C@@H]2[C@H](COC[C@H](O)CN2Cc2nccs2)O1)NCc1ccc(-c2ccccc2)cc1 | nt | nt | nt | -3.6
C[C@H](CO)N1C[C@H](C)[C@@H](CN(C)C(=O)Nc2ccc(C(F)(F)F)cc2)Oc2c(NS(=O)(=O)c3ccc(Cl)cc3)cccc2C1=O | nt | nt | nt | -9.2
Cc1noc(C)c1CSCC(=O)Nc1nc(-c2ccc(F)c(F)c2)cs1 | 71.6* | nt | 76.8* | 0.8
COc1ccc2cc(C(=O)NCc3ccccc3)c(=Nc3ccc(C(=O)O)cc3)oc2c1 | -46.1 | 0.7 | 58.9* | -36.9
C=CCN(c1ccccc1)S(=O)(=O)c1cccc(C(=O)Nc2nnc(SCC)s2)c1 | 53.2* | -0.8 | 12.9 | 5.4
COC(=O)CCCC(=O)NC1CCCN(C2Cc3ccccc3C2)C1 (stereo not drawn) | 5.4 | -4.1 | -9.7 | -12.6
Cc1ccc(Nc2cc(C)nn2-c2nc(C)cc(=O)[nH]2)cc1 | 83.7* | 0.4 | 108.0* | nt
NC(=O)c1ccsc1NC(=O)COC(=O)Cc1cccc2ccccc12 | 60.9* | 8.1 | 54.8* | nt
COc1ccc(-c2csc(C3=C(O)CN(Cc4ccc(Cl)cc4)C3=N)n2)cc1OC | 15.6 | 2.9 | -10.1 | -17.6
C=C1C(=O)OC2C1CCC(C)=C1C(=O)C3OC3(C)C12 (stereo not drawn) | 40.8 | nt | 95.0* | 98.7*
Cc1c(C(c2ccccc2O)c2c(C)n(C)n(-c3ccccc3)c2=O)c(=O)n(-c2ccccc2)n1C | 4.5 | 0.8 | -1.6 | -1.8
COc1cccc(NC(=O)c2nc(S(C)(=O)=O)ncc2Cl)c1 | 53.0* | -2.6 | 74.4* | 1.5
COc1ccc(Sc2ccc(/C=C3\C(=O)NN(c4ccccc4)C3=O)o2)cc1 | 17.3 | 2.8 | 92.8* | -12.1
Cc1nc(SCC(=O)Nc2ccc(S(=O)(=O)N3CCOCC3)cc2)c2c(C)c(C)sc2n1 | 51.2* | nt | 27.5 | 36.0
CC(=O)c1ccc(NC(=O)/C(Cl)=C/c2ccccc2)cc1 | 71.2* | 10.3 | 39.7 | -25.3
SMILES | TROY NFkB inh | HSP90 refold inh | TWEAK-Fn14 inh | LGR2 inh
CCOc1ccc(NC(=S)Nc2ccc(OCC)cc2)cc1 | 6.2 | 0.5 | -0.4 | -1.5
COC(=O)c1cc(Br)c(=O)n(Cc2ccco2)c1 | nt | 1.5 | 77.6* | nt
COc1ccc2c3c([nH]c2c1)[C@@H](CO)N(S(=O)(=O)c1cn(C)cn1)CC31CCN(CC2CCCCC2)CC1 | nt | nt | nt | 21.7
O=C1C(=O)c2ccc(-c3ccccc3)cc2-c2ccccc21 | 83.0* | -1.8 | 106.5* | nt
O=c1cc(Nc2ccc3c(c2)OCCO3)[nH]c(=O)n1Cc1ccc(F)cc1 | 50.6* | 3.0 | 69.5* | -1.2
COc1ccc2c3c([nH]c2c1)[C@@H](CO)N(C(=O)Cc1ccccc1)CC31CCN(C(=O)Cc2ccccc2)CC1 | nt | nt | nt | 5.7
O=C(C[C@@H]1CC[C@H](NC(=O)Nc2ccc(C(F)(F)F)cc2)[C@H](CO)O1)NCc1ccccn1 | nt | nt | nt | -15.6
